# Results from PubChem BioAssay AID1224858 (National Center for Advancing Translational Sciences (NCATS), 2016).
# Records with an inconclusive call do not appear. Entries that show only a call come without a potency. Active and inactive are the calls of the source. The call rests on the fitted dose curve; in most records, active means well fitted inhibition curve with a large enough effect; inconclusive means small, poorly fitted or top-dose-only effect; inactive means no such curve, though single readings can be large or run the other way.
# Assay: Confirmation assay for measurement of the activity of small molecule inhibitors on Zika virus induced Caspase-3 activity in human astrocytes
# Conditions: ZIKV-induced caspase-3/7 luminescence, 6 h; series mostly up to 46.1 µM
# Summary of the method: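 Percent inhibition was derived from Caspase-Glo 3/7 luminescence, scaled between uninfected cells and ZIKV-infected cells. Astrocytes got compound 1 h before 2 FFU/cell ZIKV, then 6 h infection at 37 C.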
row,SMILES,Potency
1,O=C(O)CCC(=O)c1ccc(-c2ccccc2)cc1,19.5 µM (active)
2,CCN1CCC(n2cc(CNc3cc(Cl)c4ncc(C#N)c(Nc5ccc(F)c(Cl)c5)c4c3)nn2)CC1,inactive
3,CCOCCOC(=O)/C=C/c1ccc(OC)cc1,inactive
4,CN(C)CCCSc1ccccc1NC(=O)/C=C/c1ccccc1,13.8 µM (active)
5,CS(=O)(=O)c1ccc(-c2cn3ccccc3n2)cc1,7.74 µM (active)
6,C[C@@H](O[C@H]1OCCN(Cc2n[nH]c(=O)[nH]2)[C@@H]1c1ccc(F)cc1)c1cc(C(F)(F)F)cc(C(F)(F)F)c1,inactive
7,CCCC(=O)OC[C@@H](OC(=O)CCC)[C@@H](OC(=O)CCC)[C@H](Cn1c2nc(=O)[nH]c(=O)c-2nc2cc(C)c(C)cc21)OC(=O)CCC,inactive
8,N[C@H](CSC(c1ccccc1)(c1ccccc1)c1ccccc1)C(=O)O,inactive
9,COCCn1c2c([n+](Cc3cnccn3)c1C)C(=O)c1ccccc1C2=O,5.48 µM (active)
10,O=C(/C=C/c1ccc(O)cc1)c1ccc(O)cc1O,2.75 µM (active)
11,CC1(C)OC2=C(C(=O)c3ccccc3C2=O)[C@H](NCc2ccccc2)[C@H]1O,35.5 µM (active)
12,O=C(Nc1ncc([N+](=O)[O-])s1)c1cccs1,1.95 µM (active)
13,CC[C@]1(O)C[C@H]2CN(CCc3c([nH]c4ccccc34)[C@@](C(=O)OC)(c3cc4c(cc3OC)N(C=O)[C@H]3[C@@](O)(C(=O)OC)[C@H](OC(C)=O)[C@]5(CC)C=CCN6CC[C@]43[C@@H]65)C2)C1,inactive
14,CC1(C)Cc2c(sc(NC(=S)NC(=O)c3ccccc3)c2C(=O)O)CO1,inactive
15,CC(C)c1ccc2oc3nc(N)c(C(=O)O)cc3c(=O)c2c1,1.95 µM (active)
16,CC(C)(C)OC(=O)CN(Cc1ccc(Cl)cc1)Cc1ccc([N+](=O)[O-])s1,inactive

row,SMILES,Potency
1,CCCCCNC(=O)N1CCC(CN(Cc2ccc(Cl)cc2)Cc2ccc([N+](=O)[O-])s2)C1 (configuration not stated),inactive
2,c1ccc(CCNc2nc(-c3ccccc3)cs2)cc1,10.9 µM (active)
3,CC(=O)Nc1ccc([C@H](C)C(=O)Nc2ncc(C(C)C)s2)cc1,10.9 µM (active)
4,Cc1nc(-c2ccc(OCC(C)C)c(C#N)c2)sc1C(=O)O,2.18 µM (active)
5,Cc1c(NC(=O)c2ccc(C(C)(C)C)cc2)cccc1-c1cn(C)c(=O)c(Nc2ccc(C(=O)N3CCOCC3)cc2)n1,inactive
6,CC=CC[C@@H](C)C(=O)[C@H]1C(=O)N[C@@H](C(C)C)C(=O)N(C)CC(=O)N(C)[C@@H](CC(C)C)C(=O)N[C@@H](C(C)C)C(=O)N(C)[C@@H](CC(C)C)C(=O)N[C@@H](C)C(=O)N[C@H](C)C(=O)N(C)[C@@H](CC(C)C)C(=O)N(C)[C@@H](CC(C)C)C(=O)N(C)[C@@H](C(C)C)C(=O)N1C,inactive
7,O=c1oc2cc(O)ccc2s1,inactive
8,Cc1cc(O)c2c(c1)C(=O)c1cc(O)cc(O)c1C2=O,2.75 µM (active)
9,O=C(Nc1ccc([N+](=O)[O-])cc1Cl)c1cc(Cl)ccc1O,1.73 µM (active)
10,NC(N)=NN=C(/C=C/c1ccc([N+](=O)[O-])o1)/C=C/c1ccc([N+](=O)[O-])o1,inactive
11,COc1ccnc2c1CCCCC2S(=O)c1nc2ccccc2[nH]1 (configuration not stated),inactive
12,O[C@@H](COc1cccc2ncccc12)CN1CCN(C2c3ccccc3[C@@H]3[C@H](c4ccccc42)C3(F)F)CC1 (some centres not stated),inactive
13,CC(C)(C)COc1ccc(-n2cc(C(=O)O)cn2)cc1C#N,7.08 µM (active)
14,COc1cc(NC(C)CCCN)c2ncccc2c1 (configuration not stated),inactive
15,O=C(CS)Nc1ccccc1,inactive
16,Cc1ccc(O)c(-n2nc3ccccc3n2)c1,7.74 µM (active)
